Laboratory results from the supplement of paper PMC6555819.

Legend:
Experiment in all cases: PBM binding z-score (relative to random genomic background probes); higher = stronger binding; sequences stand for … in GC…GCGATTGACAGCGTAGAATGAAGG
[1] = system: FXR:RXRa (NR concentration 270 nM, RXRa partner concentration 90 nM)
Summary of the method: (§1)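 For binding z-scores, the reference was random background probes on custom Agilent 4×180K protein-binding microarrays. These arrays were incubated 1 h with ligand-free nuclear receptor dimers in PBS pH 7.4, 2% milk, 0.02% Triton X-100, 1 mM DTT, 0.2 mg/mL BSA and 0.4 mg/ml salmon testes DNA. Fluorescence was scanned after antibody detection of each partner (one per run) and regression-normalized.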

[2] = system: LXRa:RXRa (NR concentration 270 nM, RXRa partner concentration 90 nM)
Summary of the method: as §1

[3] = system: LXRa homodimer (NR concentration 270 nM)
Summary of the method: as §1

[4] = system: LXRb:RXRa (NR concentration 270 nM, RXRa partner concentration 90 nM)
Summary of the method: as §1

[5] = system: LXRb homodimer (NR concentration 270 nM)
Summary of the method: as §1

[6] = system: PPARa:RXRa (NR concentration 270 nM, RXRa partner concentration 90 nM)
Summary of the method: as §1

[7] = system: PPARg:RXRa (NR concentration 180 nM, RXRa partner concentration 90 nM)
Summary of the method: as §1

[8] = system: PPARg:RXRa 270nM:90nM, anti-RXR (NR concentration 270 nM, RXRa partner concentration 90 nM)
Summary of the method: as §1

[9] = system: PPARg:RXRa 30nM:10nM, anti-RXR (NR concentration 30 nM, RXRa partner concentration 10 nM)
Summary of the method: as §1

[10] = system: PPARg:RXRa 90nM:30nM, anti-RXR (NR concentration 90 nM, RXRa partner concentration 30 nM)
Summary of the method: as §1

[11] = system: PPARg:RXRa DBDmut IVT, anti-RXR (DBD mutation: RXRa K156A/R161A, NR concentration 270 nM, RXRa partner concentration 90 nM)
Summary of the method: as §1

[12] = system: PPARg:RXRa IVT, anti-PPARg (NR concentration 270 nM, RXRa partner concentration 90 nM)
Summary of the method: as §1

[13] = system: PPARg DBDmut:RXRa IVT, anti-PPARg (DBD mutation: PPARg1 K132A/R137A, NR concentration 270 nM, RXRa partner concentration 90 nM)
Summary of the method: as §1

[14] = system: PPARg DBDmut IVT, anti-PPARg (DBD mutation: PPARg1 K132A/R137A, NR concentration 270 nM)
Summary of the method: as §1

[15] = system: PPARg homodimer (NR concentration 180 nM)
Summary of the method: as §1

[16] = system: PXR:RXRa (NR concentration 270 nM, RXRa partner concentration 90 nM)
Summary of the method: as §1

[17] = system: PXR homodimer (NR concentration 270 nM)
Summary of the method: as §1

[18] = system: RARa:RXR (NR concentration 270 nM, RXRa partner concentration 90 nM)
Summary of the method: as §1

[19] = system: RARa homodimer (NR concentration 270 nM)
Summary of the method: as §1

[20] = system: RARb:RXRa (NR concentration 270 nM, RXRa partner concentration 90 nM)
Summary of the method: as §1

Row | Sequence | PBM binding z-score [1] | PBM binding z-score [2] | PBM binding z-score [3] | PBM binding z-score [4] | PBM binding z-score [5] | PBM binding z-score [6] | PBM binding z-score [7] | PBM binding z-score [8] | PBM binding z-score [9] | PBM binding z-score [10] | PBM binding z-score [11] | PBM binding z-score [12] | PBM binding z-score [13] | PBM binding z-score [14] | PBM binding z-score [15] | PBM binding z-score [16] | PBM binding z-score [17] | PBM binding z-score [18] | PBM binding z-score [19] | PBM binding z-score [20]
1 | CCTTACGGGTCACTCCAGGTTACAGCATCGGAGT | 4.9 | 7.35 | 2.06 | 4.72 | 0.0209 | 4.42 | 3.74 | 3.8 | 1.1 | 2.64 | 2.73 | 4.01 | 0.164 | -0.572 | 1.91 | 4.66 | 0.311 | 3.94 | 0.566 | 3.86
2 | CGTCCAAGGTCATAGGAGGTCAGCGAAGACAGAT | 7.87 | 7.84 | 5.46 | 6.23 | 1.15 | 6.44 | 6.36 | 5.99 | 2.57 | 4.9 | 3.34 | 4.77 | 0.336 | -0.611 | 4.47 | 7.04 | 3.83 | 6.41 | 2.5 | 5.66
3 | TCTAGTTGGTCACGGAGGTCACACCCGACGGGTA | 3.19 | 3.31 | 2.4 | 3.2 | 0.762 | 3.73 | 3.54 | 4.03 | 3.5 | 3.66 | 2.48 | 4.28 | 1.28 | 1.19 | 2.95 | 4.15 | 1.24 | 4.2 | 1.58 | 3.79
4 | ATCGCTAGGTAAAAGTTCAGTGAATCCCGAGGAT | 0.352 | 1.06 | 0.677 | 0.618 | -0.3 | 2.84 | 4.94 | 5.9 | 5.05 | 6.23 | -0.272 | 1.63 | 0.14 | -0.441 | 0.521 | 1.64 | 1.06 | 1.49 | -0.726 | 2.04
5 | ACTCGGAGGACAAAGGGCAGAGCTACGCCAGTGA | 0.0109 | 0.0817 | -0.605 | -0.115 | -0.71 | 1.88 | 3.1 | 4.39 | 2.2 | 4.28 | 0.11 | 0.678 | -1.42 | -1.85 | 0.364 | -0.273 | -0.407 | 0.077 | -0.16 | 2.17
6 | GCTGTTAGGTCAGGTTGGTCAGCTAACGGGTACG | 1.95 | 1.14 | -0.132 | 1.04 | 0.0917 | 1.79 | 0.166 | 1 | -0.41 | 0.138 | 2.26 | 1.9 | -0.586 | 0.313 | 1.07 | 0.645 | -0.159 | 1.28 | 0.0798 | 3.49
7 | ACAGACAGGTTAGTGAAGGTAACTCAGCTGGACG | 0.616 | 0.393 | -0.196 | -0.21 | -0.3 | 0.259 | 0.68 | 0.049 | -0.22 | 0.0314 | 0.174 | 0.407 | 0.284 | 0.465 | 0.573 | -0.0921 | -0.25 | 0.306 | 0.0654 | 0.755
8 | TTACCAAGGTGAAGGTCGGTGATCCCTCTGTAGA | 0.881 | 0.952 | -0.494 | 0.467 | -0.916 | 2.14 | 2.65 | 3.05 | 1.65 | 2.96 | 1.69 | 2.91 | -0.0946 | -0.454 | 0.55 | 0.481 | -0.271 | 1.28 | 0.175 | 1.96
9 | TGAATGAGGTTAAAGATCCGGGAACGTGGCGTCG | 2.36 | 1.91 | -0.227 | 1.13 | 0.309 | 3.14 | 2.27 | 3.37 | 1.55 | 2.9 | 2.22 | 2.41 | 0.774 | 0.25 | 0.436 | 1.11 | -0.152 | 1.84 | -0.669 | 1.72
10 | TCTTGTAGATCAAGCAGGTTAAGATAGCCTGAGT | 0.371 | 0.507 | -0.257 | 0.188 | -0.36 | 0.829 | -0.193 | 1.27 | 2.75 | 2.18 | 1.74 | 0.733 | 0.115 | 0.351 | 0.386 | 0.406 | -0.159 | 0.668 | -0.0619 | 0.309
11 | TCATATAGGTAGACAGGTGAAAGTCCGTAAGTTA | 0.952 | 1.11 | 0.173 | 0.898 | -0.226 | 1.32 | 0.974 | 2.5 | 3.79 | 3.27 | 3.02 | 1.33 | 1.18 | 0.507 | 1.25 | 0.852 | 0.981 | 0.512 | 1.24 | 0.76
12 | TGTCAAAGTTCAAAGGAAACGTAAGTATCCACAC | 6.34 | 5.91 | 3.73 | 3.56 | 1.37 | 4.94 | 7.64 | 7.15 | 4.84 | 6.6 | -0.506 | 3.75 | 1.36 | 1.26 | 2.31 | 4.33 | 1.78 | 3.21 | 1.06 | 4.95
13 | ATATGTAGGTTATCGGGTTATTCAGTTTGCGCAT | 1.49 | 1.81 | 1.11 | 2.23 | 1.29 | 3.81 | 6.03 | 4.99 | 2.41 | 4.37 | 7.05 | 7.32 | 2.24 | 2.13 | 2.36 | 1.88 | 1.38 | 1.79 | 2.46 | 1.11
14 | ATCTCTAGGTAACAAGTTAAGTGAAAGAGAGGAC | 0.803 | 0.557 | 0.231 | 0.236 | 0.69 | 1.55 | 2.23 | 3.1 | 1.59 | 2.7 | 3.26 | 2.85 | 1.87 | 1.54 | 0.926 | 0.289 | 0.574 | 0.842 | 0.894 | 0.723
